Rows were chosen to be rich in hits. Some 14% of all compounds tested hit in one or more screens of this group.
HSD17B inhib – inhibitors of human HSD17B10 dehydrogenase. Q99714. recombinant HSD17B10, NADH fluorescence kinetic. Potency, µM (titrated, usually from 57.1 µM), for inactives: top-dose activity change, negative = inhibition, hits mostly inhibitors. 7.6% of 75,000 active. AID 893;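 note: the protocol describes HADH2 (HSD17B10) and not the HSD17B4 of the title; potency is the fitted concentration of half-maximal effect; % is set by controls: 0 for no effect and ±100 for the full control effect; nearly all actives have a fitted effect of over 70% in size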
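His-tagged E. coli-expressed HADH2 at 20 nM in 100 mM Tris-HCl pH 9.0 with 0.01 % Tween-20, preincubated 15 min with compound at room temperature. Reaction with 1 mM NAD+ and 90 uM beta-hydroxybutyryl coenzyme A; NADH fluorescence (360/450 nm) read kinetically over 4 min, last minus first point.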
A350 autofl – compound fluoresces in the Alexa 350 spectral region | 11% of 59,000 active | Compound autofluorescence, 340/450 nm, Alexa 350 dye-equivalents; active compounds read high | max dye-equivalent concentration, M | AID 590; in the data active = max dye-equivalent concentration above about 10 nM; inconclusive = mostly about 1.1 nM to 9.6 nM
AID923 – qHTS Assay for Allosteric/Competitive Inhibitors of Caspase-1: Spectroscopic Profiling in AFC Spectral Region. 1.1% of 75,000 active. AID 923, 2007. Potency, µM (top dose mostly 57.5 µM), for the others: at the top dose fluorescence increase, actives largely listed as activators. compound fluorescence, AFC spectral region (405/520 nm); note: potency is the fitted concentration of half-maximal effect; 0% is about no effect
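Baseline compound fluorescence (AFC region, 405 nm ex/520 nm em) taken from the intercept of kinetic reads with 50 nM caspase-1 and 5 uM Ac-WEHD-AFC; normalized to an on-plate AFC standard curve; compounds titrated up to 57 uM.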
HADH2 inhib – blocks human hydroxyacyl-CoA dehydrogenase type II. AID 886. Q99714. Potency, µM (doses to about 57.1 µM), without a hit: at the top dose activity change, negative = inhibition, usual class: inhibitors. 3.4% of 73,000 active. recombinant HADH2, NADH fluorescence, beta-hydroxybutyryl-CoA; note: potency is the fitted concentration of half-maximal effect; % is set by controls: 0 for no effect and ±100 for the full control effect; nearly all actives have a fitted effect of over 60% in size
Target sequence (Q99714 whole entry, looked up, one chain of several): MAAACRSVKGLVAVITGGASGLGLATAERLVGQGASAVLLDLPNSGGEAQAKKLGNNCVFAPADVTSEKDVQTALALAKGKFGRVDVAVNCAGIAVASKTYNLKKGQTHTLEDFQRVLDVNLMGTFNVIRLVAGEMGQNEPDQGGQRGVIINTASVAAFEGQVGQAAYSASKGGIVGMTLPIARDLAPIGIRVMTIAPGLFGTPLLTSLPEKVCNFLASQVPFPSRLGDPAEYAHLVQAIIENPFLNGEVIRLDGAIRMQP
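Activity measured as NADH fluorescence gain (360/450 nm), taken as the change between first and last reads of a 4-min kinetic run. Conditions: pH 9.0 Tris buffer, 20 nM E. coli-expressed His-tagged enzyme, 1 mM NAD+, 90 uM beta-hydroxybutyryl-CoA; 15-min compound preincubation.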
4MU fluor – 4-MU region autofluorescence; compound autofluorescence, 340/450 nm, 4-MU equivalents; active compounds read high; 11% of 59,000 active; max dye-equivalent concentration, M; in the data active = max dye-equivalent concentration above about 10 nM; inconclusive = mostly about 1.1 nM to 9.6 nM
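Intrinsic fluorescence at 340/450 nm (ex/em) was read after 15 min at room temperature in pH 8.0, 100 mM Tris. Each compound concentration expressed as 4-MU-equivalent concentration from a six-point 4-MU standard series on each plate.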
CRE-bla Fsk – alters forskolin-stimulated CRE reporter signaling in CHO cells. CHO CRE-bla reporter (cAMP response element driving beta-lactamase), forskolin EC10, beta-lactamase ratio. Potency, µM (titrated, usually from 38.2 µM), inactives show top-dose activity change, negative = inhibition, most hits filed as activators. 2.5% of 71,000 active; active = well fitted activation curve with a large enough effect in the signal ratio, with a control signal flat, not every such curve was filed as active; inconclusive = small, poorly fitted or top-dose-only effect, or effect the other way, or a change in a side signal; the % refers to the signal ratio; note: potency is the fitted concentration of half-maximal effect; % of control where 0% means no effect
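CRE-bla CHO reporter cells treated with compound titration plus EC10 NKH 477 (water-soluble forskolin), incubated 3 h at 37 °C; CCF4 loading 2 h at room temperature, 460/530 nm emission ratio read, AC50 values derived for positive or negative modulators.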
Active calls of the source: *; [ ] = dose if it differs, or a comment. Unless noted, calls come from the whole dose curve; as a rule, active = well fitted curve in the direction sought with a large enough effect; inconclusive = small, poorly fitted or top-dose-only effect, or another doubt; inactive = no such curve, though single readings can be large; an effect the other way counts as inactive or inconclusive.

Results for N=c1ccn2c(n1)O[C@H]1[C@@H](OP(=O)(O)O)[C@H](CO)O[C@H]12 ?
HSD17B inhib: 6%[11.4 µM]; A350 autofl: inactive; AID923: 5%[11.5 µM]; HADH2 inhib: 8%[11.4 µM]; 4MU fluor: inactive; CRE-bla Fsk: -3%[7.6 µM]

How did N/C(=N\c1nc2ccccc2o1)NC(=O)c1ccccc1NC(=O)c1ccccc1 do in these assays?
A350 autofl: 1.9e-08M*; 4MU fluor: 1.6e-08M*

How did Cc1nc(C)c(C(=O)Nc2ccccc2-c2ccccc2)o1 do in these assays?
HSD17B inhib: -19%; A350 autofl: inactive; AID923: 1%; HADH2 inhib: inconclusive; 4MU fluor: inactive; CRE-bla Fsk: 27%

Results for O=C(CCSCc1ccccc1F)N1CCN(c2ccccn2)CC1 ?
HSD17B inhib: 40µM*; A350 autofl: inactive; AID923: 1%; HADH2 inhib: 9%; 4MU fluor: inactive; CRE-bla Fsk: inconclusive

What do the screens show for `Cc1ccc2[nH]c(=O)c3cc(C(=O)N4CCN(C(=O)c5ccco5)CC4)sc3c2c1`?
HSD17B inhib: 13µM*; AID923: 5%; HADH2 inhib: -18%; CRE-bla Fsk: inconclusive

How did Clc1cccc(Nc2c3c(nc4ncnn24)CCC3)c1 do in these assays?
HSD17B inhib: -2%; A350 autofl: inactive; AID923: 0%; HADH2 inhib: 6%; 4MU fluor: inactive; CRE-bla Fsk: inconclusive

Results for COc1ccc(-c2cn3cccnc3n2)cc1NC(=O)c1ccc(Br)o1 ?
HSD17B inhib: 25µM*; A350 autofl: 7.6e-08M*; AID923: 1%; HADH2 inhib: 118%; 4MU fluor: 7.5e-08M*; CRE-bla Fsk: 2.5µM*

Results for CC1(C)CC2C1CC[C@]1(C)CCC3C(C(=O)O)CC(=O)O[C@]32C1 (some centres undefined) ?
HSD17B inhib: 10µM*; AID923: 0%

How did COC(=O)CCC(=O)Nc1sc2c(c1C#N)CCCC2 do in these assays?
HSD17B inhib: -12%; A350 autofl: inactive; AID923: 0%; HADH2 inhib: -21%; 4MU fluor: inactive; CRE-bla Fsk: inconclusive

How did CCOC(=O)c1cc2c3ccccc3n(CC)c2nc1N do in these assays?
HSD17B inhib: 25µM*; AID923: 1%; HADH2 inhib: 80%; CRE-bla Fsk: 24%

What do the screens show for `CC1(C)Cc2ccccc2C(=O)N1`?
HSD17B inhib: 6%; A350 autofl: inactive; AID923: 0%; HADH2 inhib: -5%; 4MU fluor: inactive; CRE-bla Fsk: 5%

How did Cc1cc(/C=N/n2cnnc2)c(C)n1-c1ccc2c(c1)OCO2 do in these assays?
A350 autofl: 1.9e-08M*; 4MU fluor: 1.8e-08M*

Results for CC(C)=CCc1c(O)cc2occ(-c3ccc4c(c3)OCO4)c(=O)c2c1O ?
HSD17B inhib: 7%; AID923: 1%

How did O=C(NCc1cccnc1)NC1(C(F)(F)F)Oc2ccccc2O1 do in these assays?
HSD17B inhib: inconclusive; A350 autofl: 1.4e-08M*; AID923: 1%; HADH2 inhib: inconclusive; 4MU fluor: 1.4e-08M*; CRE-bla Fsk: inconclusive

Results for Cn1c(=O)c(-c2cccc(F)c2)nc2cncnc21 ?
HSD17B inhib: -18%; A350 autofl: inconclusive; AID923: 3%; HADH2 inhib: -18%; 4MU fluor: inconclusive; CRE-bla Fsk: inconclusive

Screens deposited in PubChem by National Center for Advancing Translational Sciences (NCATS).
